Molecules are shown by their SMILES. Several values for one entry are separate records, joined by “and”; a condition that tells them apart may be missing. Identical values can stand only once. This is part of a sample that, as a whole, favours compounds with a hit. Of some 83,000 tested, about 20% had one in any assay.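 Note: values are percent growth. 100 is the growth of untreated cells, values between 100 and 0 indicate rising inhibition; between -100 and 0 indicates cell death.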 Activity calls are given as the source filed them. Rule for the calls: active = growth percent below 10; inactive = the rest.

Common to all, as to assay: NCI-60 one-dose screen, 48 h (100 = growth as untreated, 0 = no growth, -100 = all killed)
Holding throughout (details): 10 µM unless noted

In assay [1] the test system is NCI-H23 lung.
Assay [2] deals with NCI-H226 lung.
The subject of assay [3] is NCI-H322M lung.
In assay [4] the test system is HOP-62 NSCLC.
Assay [5] deals with NCI-H460 lung.
Assay [6] deals with HOP-92 NSCLC.
The subject of assay [7] is NCI-H522 lung.
Assay [8] has as its system A549/ATCC NSCLC.
The test system of assay [9] is 786-0 renal.
Assay [10] concerns COLO 205 colon.

Regarding `CCOC(=O)C(=CCC(C)C)C(=O)OCC`, the growth in assay [1] is 93.1% (inactive); in assay [2], 93.4% (inactive); in assay [3], 104% (inactive); in assay [4] it was 89% (inactive); in assay [5], 106% (inactive); in assay [6], 89.3% (inactive). Moreover, the growth in assay [7] was 104% (inactive); in [8] it was 104% (inactive); in assay [9] it was 95.9% (inactive); in assay [10] it was 116% (inactive).

Take `CCCCCCCCCCCCCCCCCCn1cc(COc2ccc(C=O)cc2)nn1`: the growth in assay [1] is 90.4% (inactive); in assay [2], 102% (inactive); in [3] it was 108% (inactive); in [4], 104% (inactive); in [5] it was 102% (inactive); in assay [6], 135% (inactive). Also, the growth in assay [7] was 89% (inactive); in [8] it was 91.2% (inactive); in assay [9], 94.9% (inactive); in assay [10] it was 113% (inactive).

As to `O=C(CCCCCCCCC(=O)N/N=C\c1ccccc1O)N/N=C\c1ccccc1O`, the growth in [1] was 39.9% (inactive); in assay [2] it was -5.86% (active); in assay [3] it was 19.5% (inactive); in assay [4], 0.588% (active); in [5], -11.3% (active); in assay [6], 41.9% (inactive). In addition, the growth in [7] was 34.3% (inactive); in assay [8] it was 17.1% (inactive); in [9], 3.41% (active); in assay [10] it was 43.1% (inactive).

As to `Nc1ccc(/C=N/Nc2ccnc3c(N)cccc23)c2cccnc12`, the growth was 3.42% (active) in assay [1]; 89.3% (inactive) in assay [2]; -4.16% (active) in [3]; -64.3% (active) in assay [4]; -63.8% (active) in [5]; -17.9% (active) in [6]. Moreover, the growth in [7] was -52.2% (active); in [8], -43.8% (active); in assay [9], -87% (active); in assay [10], -22.8% (active).

Take `COc1ccc(/C=C(\C#N)c2cc3ccccc3[nH]2)cc1`: the growth in assay [1] is 33.2% (inactive); in assay [2] it was 88% (inactive); in [3] it was 49.9% (inactive); in [4] it was 33.2% (inactive); in assay [5], 12.7% (inactive); in assay [6] it was 44% (inactive). Moreover, the growth in assay [7] was 6.84% (active); in assay [8] it was 37.5% (inactive); in assay [9] it was 42.1% (inactive); in assay [10], 9.11% (active).

With `CCCCSc1ccc2nc(-c3ccc(OCCCN=C(N)N)cc3)cn2c1`, the growth in [1] was 63.7% (inactive); in [2], 72.3% (inactive); in assay [3], 90.7% (inactive); in [4], 86.4% (inactive); in [5] it was 43.7% (inactive); in [6], 43.1% (inactive). Besides, the growth is 53.8% (inactive) in [7], 83.8% (inactive) in assay [8], 39.4% (inactive) in assay [9] and 51.1% (inactive) in [10].

As for `COc1ccccc1/C=C/C(=O)/C=C/c1ccccc1OC`, the growth was -26% (active) and 24.7% (inactive) in assay [1]; -30.6% (active) in [2]; 30.6% (inactive) and 38.9% (inactive) in [3]; -22.7% (active) and -19.7% (active) in assay [4]; 2.27% (active) and -3.65% (active) in [5]; -10.9% (active) and 33.9% (inactive) in assay [6]. Moreover, the growth was -84.5% (active) and -58.5% (active) in assay [7]; -13.8% (active) and -7.39% (active) in assay [8]; -56.9% (active) and -47.8% (active) in [9]; -73.7% (active) and -57.9% (active) in assay [10].

For `Cc1ccc(S(=O)(=O)OC[C@@]2(C)CC[C@]3(C)CC[C@]4(C)C(=C3C2)C=C[C@@H]2[C@@]3(C)CCCNC(C)(C)[C@@H]3CC[C@]24C)cc1`, the growth is 59.2% (inactive) in assay [1]; 66.8% (inactive) in assay [2]; 26.9% (inactive) in assay [3]; 53.7% (inactive) in [4]; -65.4% (active) in assay [5]; 28.6% (inactive) in [6]. The growth in [7] is -47.1% (active); in assay [8], -38.2% (active); in [9], -90.7% (active); in assay [10] it was -78% (active).

As for `O=C(c1cccc(Br)c1)N1CCN(c2ccnc3cc(Cl)ccc23)CC1`, the growth was 79.7% (inactive) in [1]; 87.3% (inactive) in assay [2]; 92% (inactive) in [3]; 95.3% (inactive) in assay [4]; 100% (inactive) in assay [5]; 78.7% (inactive) in assay [6]. The growth is 45.1% (inactive) in assay [7], 73.8% (inactive) in [8], 71.9% (inactive) in assay [9] and 93.7% (inactive) in assay [10].

Regarding `COc1ccccc1/C=C1\COc2ccc(O)c(O)c2C1=O`, the growth is 40.8% (inactive) in assay [1]; 76% (inactive) in [2]; 46.2% (inactive) in assay [3]; 17.3% (inactive) in [4]; 24.6% (inactive) in assay [5]; 29.6% (inactive) in assay [6]. In addition, the growth in [7] was -42.3% (active); in [8], 50.6% (inactive); in [9], 2.1% (active); in [10], 77.9% (inactive).

For the molecule `COc1cc(CNC(=O)CCCC/C=C/C(C)C)ccc1OCc1cn(-c2ccc([N+](=O)[O-])cc2)nn1`, the growth in assay [1] is 83.2% (inactive); in [2], 89.6% (inactive); in assay [3], 97.9% (inactive); in assay [4], 80.9% (inactive); in assay [5] it was 99.8% (inactive); in [6], 90.3% (inactive). Moreover, the growth in assay [7] was 78.2% (inactive); in [8], 84.1% (inactive); in [9], 93.7% (inactive); in [10] it was 118% (inactive).

As for `CN(C)c1ccc2nc3ccc(=O)cc-3sc2c1`, the growth in [1] was 11.1% (inactive) and 22% (inactive); in assay [2] it was 71.8% (inactive); in [3] it was 49.7% (inactive) and 70% (inactive); in [4] it was 35.5% (inactive) and 60.7% (inactive); in [5], 19% (inactive) and 34.1% (inactive); in assay [6], 49% (inactive) and 61% (inactive). Moreover, the growth was -10.8% (active) and 41.5% (inactive) in [7]; 1.33% (active) and 35.9% (inactive) in [8]; 57.1% (inactive) and 43.7% (inactive) in [9]; -10.2% (active) and 5.66% (active) in [10].

(Values after PubChem BioAssay (NCI).)
